The source of these data is PubChem BioAssay (Tox21).

Results filed as inconclusive are left out. Where a call stands in place of a potency, no number is given. A number with no mark means an inactive call. Calls of active or inactive are those of the source. Calls come from the whole dose curve; as a rule, active = well fitted activation curve with a large enough effect in the signal ratio in the repeat runs (not every such curve was filed as active); inconclusive = weak or mixed curves; inactive = flat fitted curve, though single readings scatter; the % refers to the signal ratio.

This assay can be described thus: p53 small molecule agonists, cell-based qHTS assay (AID 1963582). The note with it: HCT-116 p53RE-bla reporter, beta-lactamase FRET ratio, 16 h; series mostly up to 66 µM; activation: at the top concentration. The source says: National Center for Advancing Translational Sciences [NCATS]
Division of Preclinical Innovation [DPI]
U.S. Environmental Protection Agency [EPA]
National Institutes of Environmental Health Sciences [NIEHS]
National Toxicology Program [NTP]
U.S. Food and Drug Administration [FDA]
p53, a tumor suppressor protein, is activated following cellular insult, including DNA damage and other cellular stresses. The activation of p53 regulates cell fate by inducing DNA repair, cell cycle arrest, apoptosis, or cellular senescence. The activation of p53, therefore, is a good indicator of DNA damage and other cellular stresses. […] The activation of the reporter gene under culture conditions can be detected by fluorescence intensity. This cell line was used to screen the Tox21 10K compound library in a 1536-well plate format and to identify agonists that activate the p53 signaling pathway.
Tox21 Assay Protocol Summary:
The p53RE-bla cells were dispensed at 4,000 cells/5 ul/well in 1536-well black wall/clear bottom plates using a Multidrop dispenser. After the assay plates were incubated at a 37 C/5% CO2 incubator for 5 hours, 23 nL of compounds dissolved in DMSO, positive controls or DMSO only was transferred to the assay plate by a pin tool. The plates were incubated at 37 C for 16 hours. After 1 uL of LiveBLAzerTM B/G FRET substrate was added using a Flying Reagent Dispenser, the plates were incubated at room temperature for 2 hours, and fluorescence intensity was measured by an Envision plate reader.
For orientation: Quantitative high-throughput screening tests each substance at several concentrations.
Turning to `C#C[C@]1(O)CC[C@H]2[C@@H]3CCc4cc(OC)ccc4[C@H]3CC[C@@]21C`, the Potency result is “inactive”.
Consider `O=C1O[C@H]([C@@H](O)CO)C(O)=C1O`, for which the Potency entry is “inactive”.
In the case of `COCCOCCOCCO`, the Potency result is “inactive”.
For `NC(=O)c1cnccn1`, the Potency entry is “inactive”.
The same measure, in the same setting: as for `C=Cc1ccc(C)cc1`, the entry is “inactive”; as for `CN(C)Cc1cc(CN(C)C)c(O)c(CN(C)C)c1`, “inactive”.
For the molecule `C=CCc1ccc(O)c(OC)c1`, the Potency result was “inactive”.
Take `CC1(C)S[C@@H]2[C@H](NC(=O)[C@H](N)c3ccccc3)C(=O)N2[C@H]1C(=O)O`: the Potency entry was “inactive”.
For `O=C(OCC1CCC2OC2C1)C1CCC2OC2C1` (stereo not given), the Potency result was “inactive”.
Take `Cc1[nH]c(=O)c(C#N)cc1-c1ccncc1`: the Potency result was “inactive”.
With `CC(C)(C)C1CCC(O)CC1` (stereo not given), the “activation” value is 0.622%.
Consider `OC(CCl)CCl`, for which the Potency result was “inactive”.
On to `Cc1ccccc1C=O`, for which the Potency result was “inactive”.
Consider `COc1ccc(C(=O)c2ccccc2O)c(O)c1`, for which the Potency result was “inactive”.
For the molecule `CCOC(=O)/C=C\C(=O)OCC`, the Potency entry is “inactive”.
The same measure, in the same setting: under `c1ccc2cc3c(ccc4ccccc43)cc2c1` stands “inactive”.
For the molecule `COC(=O)C(C)Oc1ccc(Oc2ncc(C(F)(F)F)cc2Cl)cc1` (stereo not given), the “activation” value is -8.95%.
As for `C[N+](C)(C)CCCCCC[N+](C)(C)C`, the Potency result was “inactive”.
Turning to `CCCCCC/C=C/CCCCCCCC(=O)O`, the Potency result is “inactive”.
For the molecule `CCCC[P+](CCCC)(CCCC)CCCC`, the Potency entry was “inactive”.
Turning to `Cc1ccc([N+](=O)[O-])cc1N`, the Potency entry was “inactive”.
Take `CCCCCC(N)=O`: the “activation” value was -2.47% [at 30.3 µM].
In the case of `CCCCNC(=O)NS(=O)(=O)c1ccc(C)cc1`, the Potency result is “inactive”.
Still for that read-out and setting: as for `Cc1cc(=O)oc2cc(O)ccc12`, the entry is “inactive”.
On to `CCC(=O)OC/C=C/c1ccccc1`, for which the “activation” value is 2.05%.
Turning to `O=C1c2c(O)cccc2Cc2cccc(O)c21`, the Potency result was “inactive”.
Turning to `O=C1C(c2[nH]c3ccccc3c2O)=Nc2ccccc21`, the Potency entry was “inactive”.
Take `CC1=CC(C)(C)Nc2ccccc21`: the “activation” value is 1.41%.
As for `C=CC(C)CCCC(C)(C)O` (stereo not given), the Potency result was “inactive”.
`CCCCCCCCCCCCCCCC(=O)OC(C)C`: the Potency result is “inactive”.
As to `CCC(C)(C)C(=O)O[C@H]1C[C@@H](C)C=C2C=C[C@H](C)[C@H](CC[C@@H]3C[C@@H](O)CC(=O)O3)[C@H]21`, the “activation” value was -3.47% [at 30.3 µM].
As for `CCCCNS(=O)(=O)c1ccccc1`, the Potency result is “inactive”.
With `CC(C)(CO)CO`, the Potency entry was “inactive”.
Take `CC(C)OB(OC(C)C)OC(C)C`: the Potency result is “inactive”.
In the case of `Nc1ccc(C(=O)O)cc1`, the Potency entry was “inactive”.
Take `O=C(O)CCCCCCCCC(=O)O`: the Potency entry was “inactive”.
Regarding `O=C(O)CCCC(=O)O`, the Potency result is “inactive”.
In the case of `C1N2CN3CN1CN(C2)C3`, the Potency result was “inactive”.
Turning to `Cc1ccc2ncccc2c1`, the Potency result was “inactive”.
On the same count and under the same terms, under `COc1cc(OC)c(C(=O)CCCN2CCCC2)c(OC)c1` stands “inactive”.
